HIF-2a block = HIF-2a inhibition; 786-0 RCC cells HIF-2a reporter, luciferase luminescence, overnight; inhibition, % at 18.8 µM; 0.72% of 360,000 active; AID 624352;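 active means inhibition of the luminescence signal of 40% or more relative to plate controls, in a single-dose primary screen at 18.75 µM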
KKLEB tox = CF airway cell cytotoxicity counter-screen; KKLEB CF airway cells viability, ATPlite luminescence, overnight; active compounds read low; cells stimulated with P. aeruginosa culture filtrate; activity change (cytotoxicity), % at 5 µM; 0.36% of 360,000 active;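 active means corrected activity change at or below -50% at 5 µM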
Peg3 prom inh = inhibitors of Peg3 promoter; inhibition, % at 20 µM; HeLa PEG-Prom luciferase reporter, luminescence, overnight; AID 588405; 1.7% of 360,000 active;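 active means inhibition of at least 50% at 20 µM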
CF NFkB block = inhibitors of cystic fibrosis induced NF-kB. inhibition, % at 5 µM. KKLEB NF-kB-GFP reporter, PAF-induced, GFP fluorescence overnight. 0.86% of 360,000 active. AID 588850;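 active means at least 50% inhibition at 5 µM, scaled per plate between neutral and stimulator controls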;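 further: PAF is a Pseudomonas aeruginosa culture filtrate used as stimulus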
EBV LMP1 NFkB = inhibitors of Epstein-Barr LMP1-induced NF-kappaB reporter; LMP1-induced NF-kappaB luciferase reporter cells, luminescence; inhibition, % at 12.5 µM; 0.69% of 350,000 active; AID 504558; in the data active means inhibition above about 41%
MITF TRPM1 inh = inhibitors of MITF-driven TRPM1 promoter in melanoma cells. SK-MEL-5 TRPM1 promoter luciferase, 24 h. inhibition, % at 12.5 µM. 0.83% of 330,000 active;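 active means mean inhibition across replicates of 60% or more, whatever share of single replicates reaches that level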
Mdm2-MdmX confirm = confirmation of inhibitors of human Mdm2/MdmX interaction, set 2 | AID 504601 | inhibition, % at 8 µM | 99% of 740 active | SaOS-2 split-luciferase Mdm2/MdmX complementation, luminescence | shares compounds with HIF-2a block;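 active means mean inhibition of the luminescence signal across two replicates at or above 26 percent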
Target sequence (O15151 whole entry, looked up): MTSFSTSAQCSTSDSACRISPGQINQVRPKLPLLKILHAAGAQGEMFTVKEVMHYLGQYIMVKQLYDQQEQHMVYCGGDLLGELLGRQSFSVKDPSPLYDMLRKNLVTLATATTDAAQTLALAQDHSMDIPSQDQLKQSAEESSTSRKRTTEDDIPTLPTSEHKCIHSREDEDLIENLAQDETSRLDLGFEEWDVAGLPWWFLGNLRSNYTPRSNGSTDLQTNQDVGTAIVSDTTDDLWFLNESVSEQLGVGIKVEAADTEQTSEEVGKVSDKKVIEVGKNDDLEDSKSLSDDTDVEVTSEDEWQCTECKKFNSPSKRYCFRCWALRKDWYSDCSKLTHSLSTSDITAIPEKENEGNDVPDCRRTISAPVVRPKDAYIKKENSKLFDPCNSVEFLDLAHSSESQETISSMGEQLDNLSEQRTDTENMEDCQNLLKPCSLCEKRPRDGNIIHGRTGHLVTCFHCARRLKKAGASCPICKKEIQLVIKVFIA
Target sequence (Q00987 whole entry, looked up): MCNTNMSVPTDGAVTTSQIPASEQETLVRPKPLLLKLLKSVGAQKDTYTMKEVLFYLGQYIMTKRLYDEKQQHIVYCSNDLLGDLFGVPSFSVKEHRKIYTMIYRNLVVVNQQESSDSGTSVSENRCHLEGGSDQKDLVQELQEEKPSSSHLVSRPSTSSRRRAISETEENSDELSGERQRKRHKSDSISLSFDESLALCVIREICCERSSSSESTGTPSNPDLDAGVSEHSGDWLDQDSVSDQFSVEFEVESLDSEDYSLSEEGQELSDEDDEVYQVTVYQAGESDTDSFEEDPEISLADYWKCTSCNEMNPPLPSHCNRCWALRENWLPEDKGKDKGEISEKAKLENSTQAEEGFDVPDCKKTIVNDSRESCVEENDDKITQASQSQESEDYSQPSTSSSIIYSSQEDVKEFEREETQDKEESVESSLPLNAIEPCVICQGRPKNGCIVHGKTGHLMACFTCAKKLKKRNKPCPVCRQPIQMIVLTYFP
HIF-2a conf = confirmation of HIF-2a inhibitors; 56% of 1,800 active; shares compounds with HIF-2a block; inhibition, % at 18.8 µM; 786-0 RCC cells, HIF-2a luciferase reporter luminescence, overnight;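 active means mean inhibition across four replicates of at least 40 percent at the single tested concentration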
HIF-1a counter = inhibits HIF-1a reporter, a counter-screen for HIF-2a inhibitors | 72% of 1,800 active | shares compounds with HIF-2a block | MiaPaCa-2 HIF-1a luciferase reporter, desferoxamine, overnight | AID 651589 | inhibition, % at 18.8 µM;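 active means mean inhibition of the reporter signal across four replicates at the single tested dose of 50% or more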
Numbers stand for hits; . = inactive; / = no result shown. Most compounds without a hit are left out; they make up all but 3% or so of the library.

SMILES	HIF-2a block	KKLEB tox	Peg3 prom inh	CF NFkB block	EBV LMP1 NFkB	MITF TRPM1 inh	HIF-2a conf	HIF-1a counter	others
O=C(O)c1cccc(N/N=C/c2sc(N3CCOCC3)nc2-c2ccccc2)c1	.	.	.	.	.	.	/	/
Cc1cc2nc(-c3cccc(Br)c3)c(CC3CCCCC3)n2c(C)c1Br	.	/	/	/	/	/	/	/
CC(=O)NC1(C(Cl)(Cl)Cl)Oc2ccccc2O1	47.0	.	.	.	.	.	.	.
CCOC(=O)c1cnc2ccc(Br)cc2c1NCCO	.	.	.	.	.	.	/	/
Cc1ccc(C(=O)c2coc3c2C(=O)C(=O)c2ccccc2-3)cc1	.	.	.	.	.	.	/	/
CCCCn1c(N)c(N(CC(C)C)C(=O)C2CCCO2)c(=O)[nH]c1=O (configuration not stated)	.	.	.	.	.	.	/	/
O=C(COc1ccccc1[N+](=O)[O-])N/N=C/C=C/c1ccco1	.	.	.	.	.	.	/	/
COc1ccc(CN2C(=O)CSCC2(C)C(=O)Nc2c(C)cccc2C)cc1OC (configuration not stated)	.	/	/	/	/	/	/	/
Cc1cc(N2CCCCC2)nc(NCc2ccccc2)n1	47.3	.	.	.	.	.	.	60.3
O=C(NC1CCCCC1)C(c1cccnc1)N(C(=O)CCl)c1ccccc1Cl (configuration not stated)	.	.	.	.	62.7	.	/	/	Mdm2-MdmX confirm=103.5
CCC(=O)Nc1cccc(C(=O)c2ccc(C)c(C)c2)c1	45	.	.	.	.	.	65	.
CN1C=CC(=C[N+](=O)[O-])N(C)C1=O	.	.	.	.	/	/	/	/
COCCN1Cc2cc3cc(C)ccc3nc2SC1=Nc1cccc(OC)c1	.	.	.	.	.	.	/	/
CCOC(=O)c1c2c(n(C)c1C)C(=O)C(=O)c1ccc(Br)cc1-2	.	-78.4	101.0	97.3	77.0	86.9	/	/	Mdm2-MdmX confirm=97.5
CS(=O)(=O)c1nc(-c2ccccc2)cc(-c2ccccc2)c1C#N	76.0	.	101.2	61.1	.	.	.	106.2
CC#CCN1c2ccccc2[C@]23C[C@@H](C(=O)OC)N(C(=O)OCC)C2=NC(C(=O)OC)=C(C(=O)OC)[C@H]13	.	.	.	.	.	.	/	/
CCc1ccc(-c2cn3nc(C)c(C)nc3n2)cc1	66.2	.	70.7	.	84.3	76.7	90.6	84.2
COc1ccc(-c2cn[nH]c2N)cc1	.	.	.	.	.	.	/	/
Cc1nn(-c2ccccc2)c(C)c1NS(=O)(=O)c1ccccc1	41.3	.	.	.	.	.	.	.
Cc1ccc(CN2CCC2(C)C(=O)NC(C)C)cc1 (configuration not stated)	.	.	.	.	/	/	/	/
NNC(=O)COc1ccc(-c2nccc(-c3ccc(F)cc3)n2)cc1	67.8	.	.	.	.	.	78.7	51.5
COc1ccc(Nc2ncnc3scc(-c4ccc(OC)cc4)c23)cc1	41.7	.	.	.	.	.	.	58.3
COc1ccc(C(=O)Nc2ccc(Cl)c(S(=O)(=O)Nc3ccccc3OC)c2)cc1	.	.	.	.	.	.	/	/
Cc1ccc(-c2nn(-c3ccccc3)cc2C(=O)Nc2ccc(C(=O)O)cc2)cc1	.	.	.	.	.	.	/	/
CCCNC(=O)C1(C)CCCN(Cc2ccc(C(F)(F)F)cc2)C1 (configuration not stated)	.	.	.	.	/	/	/	/
SMILES	HIF-2a block	KKLEB tox	Peg3 prom inh	CF NFkB block	EBV LMP1 NFkB	MITF TRPM1 inh	HIF-2a conf	HIF-1a counter	others
CCCCCCn1c(SCC(=O)NC2CCS(=O)(=O)C2)nc2ccccc2c1=O (configuration not stated)	.	.	.	.	.	/	/	/
CC(=O)c1ccc(N2CCN(C(=O)c3cc(-c4cccnc4)nc4ccc(Br)cc34)CC2)cc1	.	.	.	.	.	.	/	/
Cc1ccccc1-c1cccc([C@@H]2C[C@H]3[C@H](CON3C)CN2Cc2ccccc2)c1	.	.	.	.	.	.	/	/
CC[C@@]1(C(=O)OC)N[C@H](CN(C)S(=O)(=O)c2ccc(-c3ccccc3)cc2)[C@@H]2C(=O)N(Cc3ccccc3)C(=O)[C@@H]21	.	.	.	.	.	.	/	/	Mdm2-MdmX confirm=90
Cc1cccc(-c2ccc3[nH]c4c(c3c2)CCN2C[C@@H]([C@H](C)O)[C@@H](N(C)C(=O)NC3CCCCC3)C[C@@H]42)c1	.	.	.	.	.	/	/	/
Cc1ccc(NC(=O)c2ncn(CCCN(C)CCc3ccccn3)n2)cc1C	.	.	.	.	.	.	/	/
CCCC(=O)N1CCN(c2ccc(NC(=O)c3ccc([N+](=O)[O-])o3)cc2)CC1	94	-63	100	90	.	89	64	97
O=C(Nc1ccc(N2CCN(Cc3ccccc3F)CC2)cc1)c1ccc([N+](=O)[O-])o1	93	-77	100	81	.	98	.	105
S=C1SCN(Cc2cccnc2)CN1Cc1cccnc1	.	.	67	.	.	.	/	/	Mdm2-MdmX confirm=98
O=C(Nc1ccc(N2CCN(C(=O)c3ccc(Cl)cc3)CC2)cc1)c1ccc([N+](=O)[O-])o1	97	-78	104	96	.	90	87	107
COC(=O)C1=C(C)N(Cc2ccccc2)C(=NCc2cccc(C(F)(F)F)c2)N[C@H]1c1cccc(C(F)(F)F)c1	.	.	99	.	.	96	/	/	Mdm2-MdmX confirm=102
Cn1c(/C=C/c2ccc(Br)cc2)c([N+](=O)[O-])c(=O)n(C)c1=O	92.0	.	61.6	.	.	.	55.3	96.1
CCCN(CCC)CC(O)Cn1cc(/C=C/C(=O)c2ccccc2)c2ccccc21 (configuration not stated)	.	.	.	.	.	.	/	/
NC(=O)c1ccsc1NC(=O)COC(=O)/C=C/c1ccc([N+](=O)[O-])cc1	.	.	.	.	.	.	/	/
CC1(C)CC[C@]2(C(=O)O)CC[C@]3(C)C(=CC[C@@H]4[C@@]5(C)CC[C@H](O[C@@H]6O[C@H](C(=O)O)[C@@H](O)[C@H](O[C@@H]7OC[C@H](O)[C@H](O)[C@H]7O)[C@H]6O)C(C)(C)[C@@H]5CC[C@]43C)[C@@H]2C1	54.7	-95.0	58.9	88.2	.	.	94.5	52.2
CC(=O)Nc1cc(-c2ccc(CO)cc2)cn2c(-c3ccc(F)cc3)cnc12	.	.	.	.	/	/	/	/
CC(NC(=O)C1CCCN1C(=O)OC(C)(C)C)C(=O)OCc1ccccc1 (configuration not stated)	.	.	.	.	/	/	/	/
CC(=O)/C=C\c1cn(-c2ncc(C(F)(F)F)cc2Cl)c2ccccc12	60.9	.	.	.	.	.	.	.
Cc1nc2nc(-c3ccc(F)cc3)cn2nc1C	.	.	.	.	.	.	/	/
O=C(Nc1cccnc1)c1cn(-c2ccccc2)nc1-c1cccs1	.	.	.	.	.	.	/	/

High-throughput results (PubChem)
